Screens: PubChem, several laboratories
Hits are enriched below; roughly 3.7% of the tested compounds scored in any of these assays.
PfHsp90 set2: inhibits growth of yeast expressing Plasmodium falciparum Hsp90; S. cerevisiae expressing PfHsp90, BacTiter-Glo ATP, 48 h; yeast lacking PDR1 and PDR3 efflux regulators; inhibition, % at 9.4 µM; 310,000 compounds, 0.32% hits;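 active means every replicate shows inhibition above about 80%, whatever the replicate mean, limit read from the data; inconclusive means mean inhibition reaches the set limit but some replicate falls short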
TIM10 inh: growth inhibitors of TIM10 yeast strain; S. cerevisiae TIM10 strain growth, BacTiter-Glo luminescence, 24 h; inhibition, % at 10 µM; 330,000 compounds, 1.4% hits; AID 463195;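 active means inhibition of 40% or more at the single tested concentration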;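 further: wild-type TIM10 isogenic control strain grown at permissive 25 °C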
tim23-1 inh: inhibits growth of tim23-1 mutant yeast | S. cerevisiae tim23-1 growth, BacTiter-Glo luminescence, 24 h | inhibition, % at 20 µM | AID 463212 | 330,000 compounds, 1.3% hits;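 active means growth inhibition of the mutant yeast at or above 50%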;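 further: temperature-sensitive mutant grown at 25 °C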
tim10-1 inh: tim10-1 yeast growth inhibition; S. cerevisiae tim10-1 ts strain growth, BacTiter-Glo, 24 h; inhibition, % at 20 µM; 330,000 compounds, 2.2% hits; AID 463190;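 active means inhibition of at least 40%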;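 further: mutant grown at 25 °C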
V-ATPase pH: alters yeast V-ATPase proton transport; S. cerevisiae, pHLuorin cytosolic pH fluorescence; response, % at 10 µM; 350,000 compounds, 0.37% hits; in the data active means response mostly above about 7.3%, no sharp cut-off; inactive means mostly below about 5.4%; further: actives read high
tim23-1 conf: confirmation of tim23-1 mutant yeast growth inhibitors | 4,400 compounds, 83% hits | AID 463218 | inhibition, % at 20 µM | S. cerevisiae tim23-1 growth, BacTiter-Glo luminescence, 24 h | shares compounds with tim23-1 inh;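 active means inhibition above about 39% in either of two replicate wells at 20 µM, limit read from the data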;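 further: temperature-sensitive tim23-1 mutant grown at 25 °C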
Each line names hits and unclear results; the compound was inactive in the other large screens (follow-up assays come after a bar, where shown).

O=C(Nc1ccccc1Cl)c1cccc(NC(=O)c2cccs2)c1	tim23-1 inh 59 | tim23-1 conf 63
C[C@@H]1CN([C@H](C)CO)C(=O)Cc2cc(NC(=O)CCC(F)(F)F)ccc2O[C@@H]1CN(C)S(=O)(=O)c1ccccc1	none (no result: TIM10 inh, tim23-1 inh, tim10-1 inh)
COc1ccc(/C=C(\C#N)c2nc3ccccc3[nH]2)cc1O	tim23-1 inh 51 | tim23-1 conf 43
Cc1cc(O)cc2c1C1CCC3(C)C(=O)CCC3C1C=C2 (stereo not given)	none (no result: TIM10 inh, tim23-1 inh, tim10-1 inh)
O=C(Nc1ccccc1)OC1CCC2CC1CCC2OC(=O)Nc1ccccc1 (stereo not given)	tim23-1 inh 53 | tim23-1 conf inactive
CCSc1nncn1/N=C/c1ccc(OC)c(OC)c1	none
CC12CCC(c3c(C(=O)Nc4nccs4)nn(-c4ccccc4)c31)C2(C)C (stereo not given)	tim23-1 inh 59 | tim23-1 conf 57
CC(=O)c1ccc(N2CCN(C(=S)Nc3cccc(Cl)c3)CC2)cc1	tim23-1 inh 96 | tim23-1 conf inactive
O=C(N/N=C/C=C\c1ccco1)c1cccs1	tim23-1 inh 64 | tim23-1 conf 53
O=C(N/N=C/c1cccc(OCc2ccccc2)c1)c1cccs1	tim23-1 inh 55 | tim23-1 conf 42
c1ccc(-c2n[nH]c3c2CCC3)cc1	none
CCOc1cc(N2CCOCC2)c(OCC)cc1NC(=O)COC(=O)c1cc2ccccc2cc1O	none
CC12CC3(C)CC(C)(C1)CC(C(=O)NC1=NCCS1)(C2)C3	tim23-1 inh 52 | tim23-1 conf 40
CCCc1nn(-c2ccccc2)c2c1C(c1cccs1)C(C#N)=C(N)O2 (stereo not given)	tim23-1 inh 51 | tim23-1 conf 44
CN(C)S(=O)(=O)c1ccc(C(=O)OCn2nnc3ccccc3c2=O)cc1	tim23-1 inh 54 | tim23-1 conf inactive
COc1ccc(N2CCN(C(=S)NC(=O)c3cccs3)CC2)c([N+](=O)[O-])c1	tim23-1 inh 53 | tim23-1 conf 46
O=C(Nc1ccc2c(c1)OCO2)c1ccc(Br)s1	none
Cc1cccc(NS(=O)(=O)c2cccc(C(=O)N3CCCC(C(F)(F)F)C3)c2)c1 (stereo not given)	none
CCN1C(=O)[C@H]2[C@@H](c3ccc(C)cc3)N3C(=O)N(c4ccc(OC)cc4)C(=O)[C@@]3(C)[C@H]2C1=O	none
O=C(O)CCCCCCNS(=O)(=O)c1ccccc1	none (no result: PfHsp90 set2)
COc1cc(SC)ccc1C(=O)NCCCn1ccnc1	none
FC(F)Oc1ccc(NC(=S)NCc2nc3ccccc3[nH]2)cc1	none
Cc1nc2ccc(S(=O)(=O)Nc3cc(-c4nc5cccnc5s4)ccc3C)cc2s1	tim23-1 inh 60 | tim23-1 conf 55
O=C(c1ccccc1Br)N1CCc2c([nH]c3ccccc23)C1	tim23-1 inh 61 | tim23-1 conf inactive
O=C(Nc1ccc(C(F)(F)F)cc1Cl)c1ccc(Cn2cc(Br)cn2)o1	none
Cc1ccc(NC(=O)CN2C(=O)NC3(CCc4ccccc43)C2=O)cc1S(=O)(=O)N1CCCCC1 (stereo not given)	none
CCOC(=O)c1sc(SCc2ccccc2)c2c1CC(C)(C)CC2=O	none
O=C(CCN1C(=O)/C(=C/c2ccccc2F)SC1=S)NCCCN1CCOCC1	none
CC(C)COc1ccc(C(=O)Nc2cc(S(=O)(=O)N3CCOCC3)ccc2N2CCCC2)cc1	none
CC1(C)CC(n2c(NCCO)nc3c(c2=O)C2(CCCC2)Cc2ccccc2-3)CCO1 (stereo not given)	tim23-1 inh 52 | tim23-1 conf 49
CCN1C(=O)c2cccc3c(S(=O)(=O)N(C(=O)c4ccncc4)c4ccc(OC)cc4)ccc1c23	tim23-1 inh 52 | tim23-1 conf inactive
CN(CC(=O)N(C)CC(=O)Nc1c(Cl)cccc1Cl)Cc1ccc(Br)s1	none
CC1=NN(c2ccc(C)cc2C)C(=O)C1C(c1ccccc1O)C1C(=O)N(c2ccc(C)cc2C)N=C1C (stereo not given)	none
CC1(C)CC(=O)C=C(c2ccc(Oc3ccccc3)cc2)C1	none
O=Cc1cc2ccccc2nc1SCc1ccc(Cl)c(Cl)c1	tim23-1 inh 60 | tim23-1 conf 44
COc1ccc(S(=O)(=O)N2CCN(Cc3cccc(Cl)c3)CC2)cc1	tim23-1 inh 51 | tim23-1 conf 53
CCOC(=O)Cc1csc(NC(=S)NC(=O)c2ccc(C)cc2)n1	none
COc1ccccc1C(=O)COC(=O)Cc1ccccc1F	tim23-1 inh 52 | tim23-1 conf 54
O=C(c1ccc(-c2nc3ccccc3s2)s1)N1CCOCC1	tim23-1 inh 53 (no result: PfHsp90 set2, V-ATPase pH) | tim23-1 conf 44
CCOC(=O)CNC(=O)c1sc2ncnc(N3CCc4ccccc4C3)c2c1C	tim23-1 inh 51 | tim23-1 conf inactive
c1csc(CNc2ncnc3ccc(-c4ccc5c(c4)OCCO5)cc23)c1	tim23-1 inh 57 | tim23-1 conf 45
CN1CCc2nc3sc(C(=O)C45CC6CC(CC(C6)C4)C5)c(N)c3cc2C1	PfHsp90 set2 129, tim23-1 inh 90 | tim23-1 conf 85
O=[N+]([O-])c1ccccc1NCCNc1ncc(C(F)(F)F)cc1Cl	none
Cc1cccc(N2C(=O)c3ccc(Br)cc3C2=O)n1	tim23-1 inh 56 | tim23-1 conf 45
CC(CC(=O)N1CCN(c2ccccc2)CC1)S(=O)(=O)c1ccc2c(c1)NC(=O)CO2 (stereo not given)	none
CC1(C)CC(=O)C=C(c2ccc3[nH]ccc3c2)C1	tim23-1 inh 54 | tim23-1 conf inactive
O=C(Nc1ccn(Cc2ccc(Cl)cc2)n1)c1ccc2c(c1)OCO2	tim23-1 inh 59 | tim23-1 conf 63
CCOC(=O)C1CCN(S(=O)(=O)c2ccc3c(c2)CC(C)N3C(=O)C2CCC2)CC1 (stereo not given)	tim23-1 inh 51 | tim23-1 conf 43
CC1(C)CC(=O)C=C(c2ccc(I)cc2)C1	tim23-1 inh 51 | tim23-1 conf 41
CC12CCC(c3c(C(=O)O)nn(-c4ccccc4)c31)C2(C)C (stereo not given)	none
Cc1cc(C)c2oc(-c3cccc(N)c3)nc2c1	tim23-1 inh 64 | tim23-1 conf 60
S=c1[nH]nc(-c2ccccc2)n1/N=C/C=C/c1ccco1	none
CC(=O)n1cc(Nc2ccc([N+](=O)[O-])cc2)c2ccccc21	none
COc1cccc(-c2ccc3ncnc(NCc4cccs4)c3c2)c1	tim23-1 inh 52 | tim23-1 conf 43
O=C(N/N=C/CCc1ccccc1)c1ccccc1	tim23-1 inh 55 | tim23-1 conf inactive
CC(=O)OC1CC2(C)C(CCC2(O)C(C)=O)C2CCC3C(Cl)C(=O)CCC3(C)C12 (stereo not given)	none (no result: TIM10 inh, tim23-1 inh, tim10-1 inh)
COc1ccc2c(=O)c3c(=O)n(Cc4ccco4)c(-c4ccc(C)cc4)nc3oc2c1	tim23-1 inh 57 | tim23-1 conf 46
O=C(CCCl)Nc1nc2c(s1)CCc1ccccc1-2	tim23-1 inh 70 | tim23-1 conf 74
COc1ccc(C2CC(c3ccccc3)=NN2c2ccc(N)cc2)cc1 (stereo not given)	tim23-1 inh 51 | tim23-1 conf 41
CCCN1C(=O)C(=O)c2cc(Cl)ccc21	tim23-1 inh 61 | tim23-1 conf 40
COc1cc(/C=C(\C#N)c2nc3ccccc3[nH]2)ccc1Oc1ccc([N+](=O)[O-])cn1	tim23-1 inh 58 | tim23-1 conf inactive
O=C(C1CCN(C2CC(=O)N(c3ccc(Cl)cc3)C2=O)CC1)N1CCOCC1 (stereo not given)	none (no result: V-ATPase pH)
